compound: C#CCNC(=O)CCSSCCC(=O)NCCc1ccc(C=O)c(C=O)c1; test: lysine labeling ratio R10:1 (500 µM / 50 µM probe), SILAC-ABPP in living cells; higher = lower intrinsic lysine reactivity toward the probe, active = 2 or less; details: HeLa; probe concentrations 500 vs 50 µM
Procedure, shortened: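 An alkyne-tagged lysine probe with a disulfide linker labelled living HeLa cells in PBS at room temperature at either 50 µM or 500 µM, using SILAC light and heavy cells in forward and reverse label swaps. Lysates were mixed, clicked to biotin-azide, trypsin-digested, enriched on neutravidin, DTT-released, alkylated and measured by LC-MS/MS on a TIMS-TOF Pro. Each lysine's R is the filtered median high-probe/low-probe MS1 peptide ratio, combined as the median over forward and reverse replicates, with 20 as the upper limit.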

UniProt Q15149, sequence (Q15149 whole entry): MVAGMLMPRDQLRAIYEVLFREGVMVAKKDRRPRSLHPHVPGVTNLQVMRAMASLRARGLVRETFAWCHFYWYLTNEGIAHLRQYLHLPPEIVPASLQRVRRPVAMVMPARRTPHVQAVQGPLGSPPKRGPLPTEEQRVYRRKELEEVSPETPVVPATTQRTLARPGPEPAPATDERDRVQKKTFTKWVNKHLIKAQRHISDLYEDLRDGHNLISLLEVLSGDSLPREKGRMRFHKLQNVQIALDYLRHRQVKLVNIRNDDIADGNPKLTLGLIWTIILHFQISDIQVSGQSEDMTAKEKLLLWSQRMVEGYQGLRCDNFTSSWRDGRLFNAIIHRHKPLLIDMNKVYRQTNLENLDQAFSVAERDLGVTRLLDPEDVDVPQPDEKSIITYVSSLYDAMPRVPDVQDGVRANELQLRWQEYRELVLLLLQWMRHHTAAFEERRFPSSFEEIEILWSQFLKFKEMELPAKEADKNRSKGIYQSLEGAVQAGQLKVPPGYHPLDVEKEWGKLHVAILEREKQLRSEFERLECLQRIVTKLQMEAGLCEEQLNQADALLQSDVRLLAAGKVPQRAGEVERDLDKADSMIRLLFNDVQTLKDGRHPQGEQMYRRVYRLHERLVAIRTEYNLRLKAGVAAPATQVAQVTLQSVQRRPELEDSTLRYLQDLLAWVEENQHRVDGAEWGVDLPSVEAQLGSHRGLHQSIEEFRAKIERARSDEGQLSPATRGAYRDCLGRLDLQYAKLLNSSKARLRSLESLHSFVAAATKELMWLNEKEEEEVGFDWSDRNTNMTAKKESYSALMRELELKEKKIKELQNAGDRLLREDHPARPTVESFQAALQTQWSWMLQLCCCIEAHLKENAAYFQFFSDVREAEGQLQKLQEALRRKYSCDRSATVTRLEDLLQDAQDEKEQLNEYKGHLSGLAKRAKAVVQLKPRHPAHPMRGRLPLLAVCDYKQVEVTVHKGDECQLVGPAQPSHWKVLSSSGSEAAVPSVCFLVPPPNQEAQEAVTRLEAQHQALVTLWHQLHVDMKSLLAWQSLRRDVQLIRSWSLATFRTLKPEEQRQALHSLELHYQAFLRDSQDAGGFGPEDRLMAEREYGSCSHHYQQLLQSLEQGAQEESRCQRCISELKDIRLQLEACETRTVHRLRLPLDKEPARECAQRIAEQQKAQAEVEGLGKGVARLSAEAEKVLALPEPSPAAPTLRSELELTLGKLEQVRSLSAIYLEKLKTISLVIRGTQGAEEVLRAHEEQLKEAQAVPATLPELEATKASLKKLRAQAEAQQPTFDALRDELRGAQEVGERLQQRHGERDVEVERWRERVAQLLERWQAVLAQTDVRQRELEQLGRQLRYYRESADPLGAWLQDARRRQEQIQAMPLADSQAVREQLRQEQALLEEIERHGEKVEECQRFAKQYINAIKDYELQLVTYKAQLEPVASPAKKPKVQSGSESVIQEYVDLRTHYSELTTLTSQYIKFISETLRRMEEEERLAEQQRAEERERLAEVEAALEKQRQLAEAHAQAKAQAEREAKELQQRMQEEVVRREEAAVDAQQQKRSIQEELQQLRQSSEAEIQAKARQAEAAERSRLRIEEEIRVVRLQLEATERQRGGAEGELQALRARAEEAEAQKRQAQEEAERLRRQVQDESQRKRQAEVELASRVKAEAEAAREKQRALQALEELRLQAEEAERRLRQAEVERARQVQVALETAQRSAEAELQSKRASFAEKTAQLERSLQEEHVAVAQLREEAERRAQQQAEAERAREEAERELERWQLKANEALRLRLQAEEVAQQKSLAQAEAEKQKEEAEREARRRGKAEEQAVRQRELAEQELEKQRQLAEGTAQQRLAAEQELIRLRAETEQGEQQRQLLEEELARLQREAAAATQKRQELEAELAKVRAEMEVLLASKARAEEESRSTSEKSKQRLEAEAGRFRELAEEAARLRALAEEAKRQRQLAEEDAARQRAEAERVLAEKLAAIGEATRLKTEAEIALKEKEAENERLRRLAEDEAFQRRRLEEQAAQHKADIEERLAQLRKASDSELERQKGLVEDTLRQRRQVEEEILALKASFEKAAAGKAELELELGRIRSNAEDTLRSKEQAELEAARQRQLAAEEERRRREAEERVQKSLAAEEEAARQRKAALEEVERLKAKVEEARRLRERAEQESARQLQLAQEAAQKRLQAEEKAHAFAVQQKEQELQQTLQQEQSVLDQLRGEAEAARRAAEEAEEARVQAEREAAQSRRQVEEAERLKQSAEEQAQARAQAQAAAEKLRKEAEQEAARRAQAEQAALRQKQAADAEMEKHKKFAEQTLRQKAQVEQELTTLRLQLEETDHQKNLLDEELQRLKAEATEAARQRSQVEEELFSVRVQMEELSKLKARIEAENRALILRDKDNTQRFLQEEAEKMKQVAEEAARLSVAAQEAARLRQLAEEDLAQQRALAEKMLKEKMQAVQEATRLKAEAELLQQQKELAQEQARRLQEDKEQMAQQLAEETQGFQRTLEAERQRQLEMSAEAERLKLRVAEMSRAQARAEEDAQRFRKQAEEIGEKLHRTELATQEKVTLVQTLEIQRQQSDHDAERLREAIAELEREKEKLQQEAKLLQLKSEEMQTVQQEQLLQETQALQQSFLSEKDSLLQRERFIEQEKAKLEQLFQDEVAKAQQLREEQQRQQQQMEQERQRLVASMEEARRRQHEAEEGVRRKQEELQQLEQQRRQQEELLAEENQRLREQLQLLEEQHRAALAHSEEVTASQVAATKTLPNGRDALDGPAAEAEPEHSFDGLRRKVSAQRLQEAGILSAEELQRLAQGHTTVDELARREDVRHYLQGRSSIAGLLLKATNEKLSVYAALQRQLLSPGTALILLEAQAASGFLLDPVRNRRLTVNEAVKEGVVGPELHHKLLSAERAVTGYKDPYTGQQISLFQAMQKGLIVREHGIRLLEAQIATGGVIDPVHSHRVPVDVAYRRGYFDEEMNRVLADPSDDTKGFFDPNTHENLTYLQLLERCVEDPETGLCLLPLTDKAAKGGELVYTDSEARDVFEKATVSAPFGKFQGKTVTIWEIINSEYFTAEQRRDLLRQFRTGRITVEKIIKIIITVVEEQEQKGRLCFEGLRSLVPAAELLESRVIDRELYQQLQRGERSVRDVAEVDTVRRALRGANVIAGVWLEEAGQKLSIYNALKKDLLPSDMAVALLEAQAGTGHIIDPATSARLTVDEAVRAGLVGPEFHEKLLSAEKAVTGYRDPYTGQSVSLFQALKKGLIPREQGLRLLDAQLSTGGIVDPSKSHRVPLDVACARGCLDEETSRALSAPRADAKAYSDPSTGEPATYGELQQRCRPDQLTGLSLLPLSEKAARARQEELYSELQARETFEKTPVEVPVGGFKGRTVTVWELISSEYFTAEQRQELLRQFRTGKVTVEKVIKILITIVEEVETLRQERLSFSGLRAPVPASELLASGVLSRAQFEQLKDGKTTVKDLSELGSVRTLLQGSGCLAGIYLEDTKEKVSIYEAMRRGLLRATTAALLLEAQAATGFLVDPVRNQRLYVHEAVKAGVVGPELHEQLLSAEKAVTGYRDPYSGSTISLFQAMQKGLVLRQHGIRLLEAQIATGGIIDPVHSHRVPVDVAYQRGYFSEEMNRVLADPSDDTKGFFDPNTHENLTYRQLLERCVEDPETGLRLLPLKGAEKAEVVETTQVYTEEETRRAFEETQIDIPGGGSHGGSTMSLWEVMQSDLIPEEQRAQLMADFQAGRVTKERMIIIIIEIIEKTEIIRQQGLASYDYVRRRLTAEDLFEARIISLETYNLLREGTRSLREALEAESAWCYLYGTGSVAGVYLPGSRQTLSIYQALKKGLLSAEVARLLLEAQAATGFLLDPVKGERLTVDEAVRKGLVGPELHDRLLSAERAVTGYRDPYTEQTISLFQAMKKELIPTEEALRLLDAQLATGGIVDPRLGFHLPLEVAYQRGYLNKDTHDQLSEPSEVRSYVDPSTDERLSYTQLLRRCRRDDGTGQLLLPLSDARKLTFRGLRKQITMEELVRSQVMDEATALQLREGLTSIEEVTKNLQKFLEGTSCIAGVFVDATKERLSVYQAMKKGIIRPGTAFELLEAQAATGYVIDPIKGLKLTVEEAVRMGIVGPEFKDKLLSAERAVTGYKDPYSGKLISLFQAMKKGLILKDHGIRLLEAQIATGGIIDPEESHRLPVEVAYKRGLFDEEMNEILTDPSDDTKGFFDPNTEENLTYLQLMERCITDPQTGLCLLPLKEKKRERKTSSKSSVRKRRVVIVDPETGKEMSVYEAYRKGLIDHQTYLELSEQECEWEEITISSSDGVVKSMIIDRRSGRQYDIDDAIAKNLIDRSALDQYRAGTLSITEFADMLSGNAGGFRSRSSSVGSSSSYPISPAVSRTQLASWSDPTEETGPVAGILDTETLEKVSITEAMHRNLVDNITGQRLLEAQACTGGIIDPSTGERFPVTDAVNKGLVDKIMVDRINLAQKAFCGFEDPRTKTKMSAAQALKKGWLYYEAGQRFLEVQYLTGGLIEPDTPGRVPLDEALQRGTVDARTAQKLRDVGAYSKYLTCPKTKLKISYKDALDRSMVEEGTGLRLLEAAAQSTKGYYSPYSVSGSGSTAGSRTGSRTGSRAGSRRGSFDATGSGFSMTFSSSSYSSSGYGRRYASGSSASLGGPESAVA
UniProt P34741, sequence (P34741 whole entry): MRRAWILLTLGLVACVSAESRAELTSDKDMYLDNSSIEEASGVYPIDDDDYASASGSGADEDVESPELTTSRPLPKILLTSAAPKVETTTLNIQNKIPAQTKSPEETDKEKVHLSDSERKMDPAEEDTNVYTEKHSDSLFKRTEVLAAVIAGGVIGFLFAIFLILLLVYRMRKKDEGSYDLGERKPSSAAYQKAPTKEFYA
UniProt P09601, sequence (P09601 whole entry): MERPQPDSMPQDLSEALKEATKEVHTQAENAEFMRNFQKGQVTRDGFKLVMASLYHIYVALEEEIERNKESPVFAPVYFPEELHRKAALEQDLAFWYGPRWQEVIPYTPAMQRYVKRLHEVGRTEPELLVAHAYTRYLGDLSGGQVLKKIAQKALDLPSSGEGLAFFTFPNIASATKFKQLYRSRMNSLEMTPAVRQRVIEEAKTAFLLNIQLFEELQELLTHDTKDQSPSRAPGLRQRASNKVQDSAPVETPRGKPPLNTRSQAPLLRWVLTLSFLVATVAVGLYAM

Target	lysine labeling ratio R10:1
EEF2 (lysine site: K407) (UniProt P13639)	1.45 (active)
TFRC (lysine site: K180) (UniProt P02786)	2.39 (inactive)
SPTBN1 (lysine site: K1913) (UniProt Q01082)	4.33 (inactive)
FAT1 (lysine site: K1542) (UniProt Q14517)	2.78 (inactive)
UniProt P46781 (lysine site: K155)	2.28 (inactive)
UniProt Q15149 (lysine site: K1774)	8.57 (inactive)
ITGB1 (lysine site: K238) (UniProt P05556)	1.34 (active)
F11R (lysine site: K78) (UniProt Q9Y624)	3.33 (inactive)
GHITM (lysine site: K76) (UniProt Q9H3K2)	4.44 (inactive)
AHNAK (lysine site: K130) (UniProt Q09666)	1.37 (active)
SDC2 (lysine site: K141) (UniProt P34741)	1.35 (active)
TLN1 (lysine site: K357) (UniProt Q9Y490)	1.16 (active)
SPTBN1 (lysine site: K1684) (UniProt Q01082)	1.83 (active)
UniProt Q15149 (lysine site: K923)	9.2 (inactive)
UniProt Q15149 (lysine site: K746)	2.49 (inactive)
FAT1 (lysine site: K101) (UniProt Q14517)	2.6 (inactive)
HMOX1 (lysine site: K39) (UniProt P09601)	1.45 (active)

From the supplement of paper PMC11001985
